An excerpt weighted towards active compounds, which were near 19% of everything screened.
DT40 TDP1 no CPT = qHTS for Inhibitors of human tyrosyl-DNA phosphodiesterase 1 (TDP1): qHTS in cells in absence of CPT. Potency, µM (highest dose often 46.2 µM), for inactives: at the top dose activity change, negative = growth inhibition, actives largely listed as inhibitors. actives 15% (n = 420,000). DT40 Tdp1-/- hTDP1 cells, no CPT, ATP luminescence, 48 h; further: potency means the concentration at half of the fitted maximal effect; nearly all actives have a fitted effect of over 55% in size
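Seeded 400 DT40-hTDP1 cells/well (vehicle DMSO, no 20 nM CPT); pinned compounds; ≥48 hr at 37 °C; CellTiter-Glo luminescence as viability measure.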
IL1B secr inh = inflammasome signaling inhibition, IL-1 beta readout | activity change, % at 57.5 µM | THP-1 LPS/ATP IL-1B secretion, AlphaLISA, 16 h; active compounds read low | actives 4.7% (n = 360,000); in the data active means activity change below about -50%; inconclusive means mostly about -30% to -49%
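THP-1 cells pretreated 1 hr with compounds (up to 57.5 uM final), then stimulated with LPS (250 ng/mL final) plus ATP (1.25 mM final); secreted IL-1B measured by AlphaLISA after 16 hr, decreased signal indicating inhibition.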
HT1080 IDH1KD tx = HT-1080 IDH1 knockdown cell toxicity (counter line); HT-1080 IDH1 knockdown viability, ATP luminescence, 48 h; Potency, µM (titrated, usually from 46.1 µM), inactives show top-dose activity, negative = toxicity, hits mostly cytotoxic; actives 2% (n = 360,000); AID 686971;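 further: potency means the concentration at half of the fitted maximal effect; 0% = DMSO wells and -100% = cell-free medium wells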
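Luminescent ATP read-out (CellTiter-Glo, 10 min at room temperature) after 48 h compound exposure at 37 °C gave viability of IDH1-knockdown HT-1080 cells. Activity was normalised to DMSO and cell-free wells, then fitted as concentration-response curves.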
TDP1 cell CPT = growth inhibition of DT40 Tdp1-/-;hTDP1 cells with camptothecin (screen for TDP1 inhibitors); Potency, µM (top dose mostly 46.2 µM), for inactives: top-dose activity change, negative = growth inhibition, usual class: inhibitors; actives 12% (n = 420,000); AID 686979; chicken DT40 Tdp1-/-;hTDP1 cells + 20 nM CPT, ATP luminescence, 48 h; further: potency means the concentration at half of the fitted maximal effect; nearly all actives have a fitted effect of over 55% in size
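Chicken DT40 Tdp1-/- cells complemented with human TDP1, 400 cells/well, exposed to compounds plus 20 nM camptothecin for at least 48 h at 37 C; viability read as ATP content by CellTiter-Glo luminescence.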
HT1080NT lethal = kills 2HG-producing HT-1080-NT fibrosarcoma cells | Potency, µM (top dose mostly 46.1 µM), for inactives: top-dose activity, negative = less viability, actives largely listed as cytotoxic | HT-1080-NT fibrosarcoma viability, CellTiter-Glo ATP luminescence, 48 h | actives 1.6% (n = 360,000);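 further: NT is the 2HG producing partner of a matched IDH1 knockdown line; potency means the concentration at half of the fitted maximal effect; 0% = DMSO-treated cells and -100% = media-only wells without cells; nearly all actives have a fitted effect of over 55% in size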
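Toxicity toward the 2HG-producing NT line was scored as %Activity, normalised to DMSO and no-cell wells, from CellTiter-Glo luminescence after 48 hours' treatment.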
Active calls of the source: *; i = inactive; ? = inconclusive; · = no result shown; [ ] = dose if it differs, or a comment. Unless noted, the call rests on the fitted dose curve; in most records, active means well fitted curve in the direction sought with a large enough effect; inconclusive means small, poorly fitted or top-dose-only effect, or another doubt; inactive means no such curve, though single readings can be large; an effect the other way counts as inactive or inconclusive. Unless noted, on the % scale 0 is the no-effect control and ±100 the full control effect.

SMILES	DT40 TDP1 no CPT	IL1B secr inh	HT1080 IDH1KD tx	TDP1 cell CPT	HT1080NT lethal
COc1ccccc1N1CCN(Cc2cc(=O)oc3cc(C)cc(C)c23)CC1	?	28.5	17.1%	?	1.2%
COc1cc2c3nnc(-c4ccc(F)cc4)c-3cn(Cc3cccc(C)c3)c2cc1OC	2.59µM*	-97.8*	-7.3%	1.84µM*	-11.0%
COc1ccc(OC)c(-c2csc(NC(=O)C3CSC4(C)CCC(=O)N34)n2)c1 (stereo unspecified)	?	-54.8*	-6.0%	?	-3.5%
O=[n+]1cc(-c2cccc3ccccc23)n([O-])c2c1CCC2	3.4%	46.3	20.6%	-2.2%	12.3%
c1ccc(-c2cc3c(N4CCN(c5ncccn5)CC4)ncnc3s2)cc1	?	2.7	8.7%	?	13.6%
CSc1ccc(Cn2c(C)c(C(=O)NCc3ccccc3C(F)(F)F)sc2=O)cc1	?	·	-28.7%	?	5.6%
Cc1ccc(C(=O)N(Cc2nc(-c3ccc(C)cc3)no2)C(C)C)cc1	16.4µM*	33.0	-19.3%	?	-27.5%
O=S(=O)(Nc1ccc2c(c1)OCO2)c1ccc(Cl)cc1F	8.4%	-15.7	4.5%	-4.6%	-2.2%
COc1ccc(OC)c(-n2c(=O)c3ccccc3c3ccccc3c2=O)c1	-36.9%	-89.3*	0.6%	-24.2%	-11.0%
COC(=O)C1=C(C)NC(=O)/C1=C\c1cc(C)n(-c2ccccc2)c1C	?	?	-12.4%	?	-13.1%
COCCNC(=O)C(c1ccncc1)N(C(=O)c1sc(C)nc1C)c1cccc(C)c1 (stereo unspecified)	3.6%	8.6	9.5%	-2.7%	18.4%
Cc1ccc(S(=O)(=O)c2c(C)cc(C)nc2Oc2cccc(C)c2C)cc1	18.4µM*	-7.9	-3.8%	?	-20.4%
CCOc1ccc(S(=O)(=O)NCCC(=O)NCC2(N3CCCCC3)CCCCC2)cc1	-19.0%	7.4	-0.5%	-9.1%	-4.1%
CCOc1ccccc1CN1CCN(Cc2cc(=O)c3ccccc3[nH]2)CC1CCO (stereo unspecified)	?	48.8	-26.5%	?	-9.5%
COc1cc(/C=C(\C#N)c2ccccn2)cc(OC)c1O	?	21.0	-18.0%	9.2µM*	-7.7%
O=C(NCCc1ccccn1)c1ccc2nc(Cc3ccccc3F)oc2c1	-18.5%	-10.5	-8.3%	?	12.5%
COc1cc2c(cc1OC)C(c1ccc(Br)cc1)NC(=O)C2 (stereo unspecified)	-16.7%	-71.0*	-4.3%	2.2%	-3.8%
O=C(Nc1ccc(C(=O)N2CCOCC2)cc1)c1cccc([N+](=O)[O-])c1	-23.9%	-8.8	2.4%	-1.7%	-3.7%
Cc1ccc(NC(=O)N2CCC(N3CCN(Cc4ccccc4)C(=O)C3=O)CC2)cc1Cl	14.6µM*	·	·	?	·
Cc1ccc(-n2c(C)cc(C3N=C(N)Nc4nc5ccccc5n43)c2C)c(C)c1 (stereo unspecified)	23.1µM*	?	20µM*	20.6µM*	?
O=C(CCl)Nc1cccc(S(=O)(=O)NC2=NCCCCC2)c1	5.17µM*	-99.3*	?	3.66µM*	3.66µM*
CCOC(=O)/C(=N/Nc1ccc(Cl)cc1)S(=O)(=O)c1ccccc1	?	-69.3*	1.0%	-26.2%	-25.4%
CN(C(=O)COC(=O)c1ccccc1OCC(=O)Nc1ccc(Br)cc1)c1ccccc1	11.2µM*	·	-12.9%	?	-20.4%
CNC(=S)N1CCN(c2nc(-c3ccc(Cl)cc3)cs2)CC1	20.6µM*	-56.5*	-13.3%	?	-12.1%
Cc1cc2oc(C(=O)Nc3c(C)n(C)n(-c4ccccc4)c3=O)cc(=O)c2cc1C	-18.9%	·	·	0.5%	·
SMILES	DT40 TDP1 no CPT	IL1B secr inh	HT1080 IDH1KD tx	TDP1 cell CPT	HT1080NT lethal
COc1cccc(-c2csc(N3CCN(C(=S)Nc4ccc(Cl)cc4)CC3)n2)c1	?	-81.7*	0.0%	?	-21.2%
COc1cc(/C=C/c2ccc3cccc([N+](=O)[O-])c3n2)ccc1OCC#N	3.66µM*	-13.4	-28.0%	5.8µM*	-19.6%
CCn1c(=O)[nH]c2cc(Cl)c(Cl)cc21	?	15.0	-9.8%	-27.3%	-6.1%
C[C@@H]1COc2cc(N3CC[C@H](O)C3)ccc2S(=O)(=O)N1	1.1%	24.1	12.3%	2.4%	15.3%
Cc1cc(Nc2ccc(F)c(F)c2)nc(-c2ccccc2O)n1	-26.2%	0.0	?	-20.6%	?
Cc1ccc(-n2nnnc2SCC(=O)Nc2ccccc2N2CCCCC2)cc1C	18.4µM*	-8.2	-13.0%	?	-8.8%
CCOC(=O)c1cnc2ccc(OCC)cc2c1NCCCN1CCOCC1	18.4µM*	-53.3*	-5.4%	18.4µM*	-1.3%
Nc1nc2cc(S(=O)(=O)NC3=NCCCCC3)ccc2s1	13µM*	?	1.9%	14.6µM*	21.7%
O=C1Nc2ccccc2C(O)(C(=O)NCc2ccc3c(c2)OCO3)N1c1ccc(Cl)c(Cl)c1 (stereo unspecified)	-12.1%	14.9	6.0%	-29.1%	6.6%
Cc1cc(=O)c(C(=O)O)nn1-c1ccccc1Cl	8.3%	-8.3	27.4%	-24.0%	27.2%
O=C(Nc1ccccc1Cl)C1CCN(c2nc3ccccc3nc2C(F)(F)F)CC1	-23.2%	·	·	?	·
COc1ccccc1C(=Cc1ccc([N+](=O)[O-])cc1)C(=O)O	6.1%	8.9	0.7%	3.9%	3.5%
CCCCCCN1CCN(C2CN(CCCC)S(=O)(=O)C2)CC1 (stereo unspecified)	?	8.7	19.9%	-4.0%	19.5%
CCN1C(=O)C(O)(CC(=O)C(C)(C)C)c2cc(Br)ccc21 (stereo unspecified)	?	6.5	15.9%	-7.6%	-0.8%
CC(=O)NCCNc1ncnc2ccc(-c3ccc4c(c3)OCO4)cc12	?	·	·	16.4µM*	·
O=C(NCCCc1cnc[nH]1)NCCCN(Cc1ccc(Cl)cc1)c1ccc(Br)cn1	3.98µM*	·	·	2.24µM*	·
Cc1ccc(-c2nc3ccccn3c2Nc2ccccc2)o1	?	-16.2	-19.1%	-20.9%	-1.2%
Cn1nnnc1NCc1cccc(Cl)c1	0.3%	-2.8	-1.3%	-14.8%	2.4%
CCCCCOc1ccc(C(=O)C(c2ccccc2)N2CCOCC2)cc1 (stereo unspecified)	?	?	-24.5%	20.6µM*	-11.1%
O=C(CCNc1cccc(Cl)c1)c1ccco1	8.2µM*	3.7	?	7.31µM*	?

Screens: PubChem BioAssay, National Center for Advancing Translational Sciences (NCATS)
